Activity calls are given as the source filed them.

Test [1] is described as follows: optical density shifts of acrAB sulA E. coli – strain DRC41, OD650, 48 h, E. coli filamentation inducer project, primary screen (AID 1152).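 Further: E. coli MC1000 strain DRC41 lacking acrAB efflux pump and sulA.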 The following applies: higher = more signal, called active from +8 up or from −8 down.
Test [2] can be described thus: probe aLefty1 binding on compound microarray – biochemical, small-molecule microarray, 635/667 nm fluorescence, primary screen (AID 1153).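 Further: score merges spot fluorescence with signal-to-noise ratio from the scanned slide images.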 As to conditions: higher = more signal.
Test [3] in a line: plasmodial surface anion channel blockers, osmotic lysis – cell-based, P. falciparum Indochina, OD700, 1 h, primary screen (AID 1154). As to conditions: P. falciparum Indochina infected RBC osmotic lysis, higher = more signal, called active from +8 up or from −8 down.
Test [4] can be described thus: plasmodial surface anion channel blockers, osmotic lysis – cell-based, P. falciparum Indochina, OD700, 2 h, primary screen (AID 1155).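 Further: lysis reports solute entry through the parasite surface anion channel PSAC.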 The following applies: P. falciparum Indochina infected erythrocytes, higher = more signal, called active from +8 up or from −8 down.
Test [5] can be described thus: changes in parasitized red cell lysis, either direction – P. falciparum Indochina, OD700, 3 h, PSAC antagonist project, primary screen (AID 1156). The following applies: P. falciparum-infected erythrocytes, osmotic lysis, higher = more signal, called active from +8 up or from −8 down.
Test [6] in a line: plasmodial surface anion channel blockers, osmotic lysis – cell-based, P. falciparum Indochina, OD700, 18 h, primary screen (AID 1157). As to conditions: P. falciparum Indochina infected erythrocytes, osmotic lysis OD700, 18 h; higher = more signal, called active from +8 up or from −8 down.
The nature of test [7]: S6 kinase pathway phospho-S6 level changes – cell-based, A549, cytoblot, luminescence, serum-stimulated, primary screen (AID 1158).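 Further: serum-stimulated A549 lung adenocarcinoma cells; signal is phosphorylated S6 detected by cytoblot immunostaining with HRP secondary.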 The following applies: 5 h, higher = more signal.
The target of test [8] is NADPH oxidase 2 (Homo sapiens) (UniProt P04839). The experiment in a line: compounds shifting NOX2 Amplex Red fluorescence – cell-based, HEK293-NOX2, PMA-stimulated, NOX inhibitor project, primary screen (AID 1159). Further: test concentration not given here. The following applies: 45 min, higher = more signal, called active from +8 up or from −8 down.
Sequence of NADPH oxidase 2 (Homo sapiens) (P04839 whole entry, looked up): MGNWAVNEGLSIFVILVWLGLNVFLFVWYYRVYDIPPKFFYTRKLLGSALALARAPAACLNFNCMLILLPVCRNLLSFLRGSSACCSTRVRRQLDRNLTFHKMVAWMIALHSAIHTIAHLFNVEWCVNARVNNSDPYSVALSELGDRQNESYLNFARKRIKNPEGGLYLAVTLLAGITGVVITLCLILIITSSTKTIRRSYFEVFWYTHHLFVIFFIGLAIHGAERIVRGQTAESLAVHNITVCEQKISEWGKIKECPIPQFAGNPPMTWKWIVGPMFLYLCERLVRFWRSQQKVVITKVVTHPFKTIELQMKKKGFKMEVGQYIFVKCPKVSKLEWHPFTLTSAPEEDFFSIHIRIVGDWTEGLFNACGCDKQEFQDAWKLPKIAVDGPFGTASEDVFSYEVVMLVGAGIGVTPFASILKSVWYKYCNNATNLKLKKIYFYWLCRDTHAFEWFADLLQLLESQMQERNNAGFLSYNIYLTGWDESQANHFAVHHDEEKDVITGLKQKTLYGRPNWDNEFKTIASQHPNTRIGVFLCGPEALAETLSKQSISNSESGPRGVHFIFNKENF
Test [9] has as its target NADPH oxidase 4 (Homo sapiens) (UniProt Q9NPH5). The experiment in a line: compounds shifting NOX4 Amplex Red fluorescence – cell-based, HEK293-NOX4, tetracycline-induced, NOX inhibitor project, primary screen (AID 1160). As to conditions: HEK293-NOX4, Amplex Red H2O2 fluorescence, 45 min; higher = more signal, called active from +8 up or from −8 down.
In test [10] the target is NADPH oxidase 5 (Homo sapiens) (UniProt Q96PH1). Kind of test: compounds shifting NOX5 Amplex Red fluorescence – cell-based, HEK293-NOX5, NOX inhibitor project, primary screen (AID 1161). As to conditions: HEK293-NOX5, ionomycin, 45 min, higher = more signal.
Sequence of NADPH oxidase 5 (Homo sapiens) (Q96PH1 whole entry, looked up): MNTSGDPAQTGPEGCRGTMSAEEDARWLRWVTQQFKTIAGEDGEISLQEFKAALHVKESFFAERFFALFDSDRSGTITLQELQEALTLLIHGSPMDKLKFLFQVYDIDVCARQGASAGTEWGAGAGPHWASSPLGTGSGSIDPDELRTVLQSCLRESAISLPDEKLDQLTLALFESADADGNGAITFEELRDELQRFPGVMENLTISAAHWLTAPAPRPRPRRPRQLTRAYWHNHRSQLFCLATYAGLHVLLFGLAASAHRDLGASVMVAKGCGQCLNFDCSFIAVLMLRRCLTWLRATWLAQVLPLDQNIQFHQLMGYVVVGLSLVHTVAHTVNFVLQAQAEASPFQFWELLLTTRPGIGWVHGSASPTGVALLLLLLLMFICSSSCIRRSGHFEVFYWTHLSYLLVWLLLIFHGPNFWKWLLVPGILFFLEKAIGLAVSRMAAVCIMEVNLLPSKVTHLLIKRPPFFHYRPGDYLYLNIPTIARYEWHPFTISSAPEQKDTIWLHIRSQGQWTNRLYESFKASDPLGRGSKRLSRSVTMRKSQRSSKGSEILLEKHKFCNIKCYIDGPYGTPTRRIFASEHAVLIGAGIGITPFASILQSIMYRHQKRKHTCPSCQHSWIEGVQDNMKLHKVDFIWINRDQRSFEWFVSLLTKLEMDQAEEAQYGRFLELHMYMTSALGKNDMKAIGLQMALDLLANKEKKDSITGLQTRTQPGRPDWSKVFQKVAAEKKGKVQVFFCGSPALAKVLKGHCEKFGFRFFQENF

Sequence of NADPH oxidase 4 (Homo sapiens) (Q9NPH5 whole entry, looked up): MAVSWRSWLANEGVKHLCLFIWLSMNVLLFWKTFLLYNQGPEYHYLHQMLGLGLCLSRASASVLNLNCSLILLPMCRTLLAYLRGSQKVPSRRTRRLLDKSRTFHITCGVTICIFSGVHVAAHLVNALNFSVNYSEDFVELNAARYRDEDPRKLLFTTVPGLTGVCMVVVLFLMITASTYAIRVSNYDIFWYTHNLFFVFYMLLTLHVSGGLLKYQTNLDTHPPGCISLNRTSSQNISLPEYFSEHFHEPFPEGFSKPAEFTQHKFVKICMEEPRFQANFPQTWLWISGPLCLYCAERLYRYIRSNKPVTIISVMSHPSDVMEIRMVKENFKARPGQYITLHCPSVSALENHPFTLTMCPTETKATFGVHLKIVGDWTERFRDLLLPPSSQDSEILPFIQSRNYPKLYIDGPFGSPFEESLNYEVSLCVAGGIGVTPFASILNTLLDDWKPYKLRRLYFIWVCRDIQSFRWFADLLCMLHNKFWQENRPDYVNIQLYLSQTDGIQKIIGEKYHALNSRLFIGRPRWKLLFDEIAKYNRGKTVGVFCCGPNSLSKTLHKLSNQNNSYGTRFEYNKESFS

Turning to `CC(CO)N1C(=O)[C@@H]2[C@H]3C(=O)OCC=C[C@H]3OC23C=CCN(CCN2CCOCC2)C(=O)[C@@H]13` (stereo not given in full), the z-score is -1.06 (inactive) in test [1]; 0.158 (inactive) in [3]; -0.358 (inactive) in test [4]; -0.0103 (inactive) in test [5]; -0.255 (inactive) in test [6]; -0.471 in test [7]. For the same compound, the z-score is 0.381 (inactive) in [8], 0.194 (inactive) in [9] and 1.2 in test [10]. Also, the composite z-score in test [2] is -0.482.

With `O=C1N(Cc2ccccc2)Cc2ccccc2[C@@H]2OC(c3ccc(OCCCO)cc3)=N[C@]12CCS(=O)(=O)c1ccccc1`, the z-score in [1] is -0.715 (inactive); in test [3], 21.2 (active); in test [4], 4.09 (inactive); in [5], 2.99 (inactive); in test [6], 0.492 (inactive); in [7] it was 0.0549. Moreover, the z-score in [8] is -0.146 (inactive); in [9], 1.23 (inactive); in test [10], 1.03. In test [2], the composite z-score is 0.547.

For `C[C@@H]1ON(c2ccc(C(=O)OC(C)(C)C)cc2)[C@H](c2ccc(O)cc2)[C@H]1C(=O)N1C(=O)OC[C@H]1Cc1ccccc1`, the z-score in test [1] is -0.476 (inactive); in [3], 3.71 (inactive); in test [4] it was 0.709 (inactive); in test [5], -0.348 (inactive); in test [6], 0.87 (inactive); in [7] it was 0.363. Further, the figures for the z-score in test [8], in test [9] and in test [10] were -0.394 (inactive), -0.43 (inactive) and -0.209, respectively. In test [2], the composite z-score stood at 0.119.

Consider `CCOC(=O)C[C@H]1[C@H](OC(=O)c2ccccc2-c2ccccc2)[C@@H](NC(=O)c2ccc(-c3ccccc3)cc2)c2cc(OCCCO)ccc2N1C(=O)c1ccc2ccccc2n1`, for which the z-score in test [1] is -0.485 (inactive); in [3], 2.14 (inactive); in [4] it was -0.0352 (inactive); in test [5] it was -0.708 (inactive); in test [6], 0.232 (inactive); in [7], -0.0653. In addition, the figures for the z-score in test [8], in test [9] and in test [10] were 0.724 (inactive), 0.964 (inactive) and 1.24, respectively. In [2], the composite z-score was -0.28.

Turning to `COC(=O)[C@H](Cc1ccccc1)N1CC(/C=C/C2CC2)=C[C@H]1[C@H](O)Cc1ccccc1`, the z-score in test [1] was -0.555 (inactive); in test [3] it was 1.74 (inactive); in test [4] it was 0.714 (inactive); in test [5], -0.377 (inactive); in test [6] it was 0.5 (inactive); in [7], 0.184. The z-score was -4.7 (inactive) in test [8], -0.819 (inactive) in [9] and -0.607 in [10]. The composite z-score in test [2] was -0.012.

Turning to `O=C1NC(=O)C2C1C=CC(C(O)CCc1ccccc1)N2Nc1ccc(Cl)cc1Cl` (stereo not given), the z-score in [1] was -1.34 (inactive); in [3] it was 2.28 (inactive); in test [4], 1.31 (inactive); in [5] it was 0.0675 (inactive); in test [6], 1.05 (inactive); in test [7], -1.01. In addition, the results for the z-score in test [8], in test [9] and in test [10] were -0.22 (inactive), -5.55 (inactive) and -0.709, respectively. Further, the composite z-score in test [2] is -0.0162.

Turning to `COc1ccc([Si](C)(C)[C@@H]2[C@@H](CCO)O[C@]3(C(=O)N(Cc4ccc(N5CCCCC5=O)cc4)c4ccccc43)[C@H]2C)cc1`, the z-score in test [1] was 0.968 (inactive); in [3], 26 (active); in test [4] it was 21.8 (active); in test [5], 0.892 (inactive); in [6], 2.63 (inactive); in [7], 0.703. For the same compound, the z-score was 0.381 (inactive) in [8], 0.706 (inactive) in test [9] and 2.1 in test [10]. In addition, in test [2], the composite z-score came to 0.145.

`CCOC(=O)[C@H]1[C@@H]2C(=O)N3CCC[C@H]3[C@H](O[Si](C(C)C)(C(C)C)C(C)C)[C@H]2C=C2CCN(S(=O)(=O)c3ccc(C)cc3)C[C@H]21`: the z-score in test [1] is -1.12 (inactive); in [3], 5.55 (inactive); in test [4], 1.24 (inactive); in test [5], 0.216 (inactive); in [6], 1.02 (inactive); in test [7], 0.582. The z-score is 0.163 (inactive) in test [8], -0.264 (inactive) in test [9] and 1.69 in test [10]. Besides, the composite z-score in test [2] was -0.202.

Regarding `COC(=O)[C@@]1(Cc2ccc(OC)cc2)[C@H]2c3cc(C(=O)N4CCCC4)n(Cc4cccc5ccccc45)c3C[C@H]2CN1C(=O)c1ccccc1`, the z-score in test [1] is -0.492 (inactive); in [3], 3.9 (inactive); in test [4] it was 0.408 (inactive); in test [5], 1.48 (inactive); in [6], 0.983 (inactive); in [7], 0.0019. Moreover, the z-score in test [8] is 0.208 (inactive); in test [9], 1.74 (inactive); in test [10] it was -1.45. In test [2], the composite z-score came out at 0.258.

Take `O=C1O[C@H](c2ccccc2)[C@H](c2ccccc2)N2[C@H]1[C@@H](C(=O)NC[C@H](O)c1ccccc1)[C@]1(C(=O)Nc3ccc(C#CCCO)cc31)[C@H]2c1ccc(OCCO)cc1`: the z-score was 0.0129 (inactive) in test [1]; 3.5 (inactive) in test [3]; 1.19 (inactive) in test [4]; 0.123 (inactive) in test [5]; 0.663 (inactive) in [6]; -0.268 in test [7]. Further, the z-score was 1.16 (inactive) in test [8], 0.861 (inactive) in [9] and 0.275 in test [10]. In addition, in [2], the composite z-score came to 0.138.

As for `C=C(/C(=C/C[C@H](OC(C)=O)c1cccc(OCCO)c1)c1cnc2ccccc2c1)C(C)C`, the z-score in test [1] was -0.0902 (inactive); in test [3], 18.7 (active); in test [4], 3.44 (inactive); in test [5], 1.67 (inactive); in test [6], 1.12 (inactive); in test [7], -0.343. Also, the z-score in test [8] is 0.175 (inactive); in test [9], -0.456 (inactive); in [10], -0.923. Also, in [2], the composite z-score is -0.0141.

In the case of `O=C(N1CCCCC1)[C@@]1(CCS(=O)(=O)c2ccccc2)COC(c2ccc(OCCCO)cc2)=N1`, the z-score in test [1] was 0.641 (inactive); in test [3], 27.3 (active); in [4], 21.1 (active); in [5], 2.47 (inactive); in test [6], 2.93 (inactive); in test [7], -0.436. Also, the results for the z-score in test [8], in test [9] and in test [10] were -1.53 (inactive), 0.675 (inactive) and 0.885, respectively. In [2], this compound yielded a composite z-score of 0.457.

Take `C=CCNC(=O)[C@H]1[C@@H]2C(=O)O[C@@H](c3ccccc3)[C@@H](c3ccccc3)N2[C@@H](c2ccc(O)cc2)[C@]12C(=O)Nc1ccc(C#CC3(O)CCCCCC3)cc12`: the z-score was -1.14 (inactive) in [1]; 1.79 (inactive) in test [3]; 0.749 (inactive) in test [4]; 0.514 (inactive) in test [5]; 0.319 (inactive) in test [6]; 0.356 in test [7]. In addition, the figures for the z-score in test [8], in test [9] and in test [10] were 1.71 (inactive), 0.772 (inactive) and 1.06, respectively. In test [2], this compound had a composite z-score of 0.898.

Values taken from PubChem BioAssay.
